Sampled rows, rich in hits. Any-hit rate of the full collection: about 1.6%.
ugtP null kill = growth inhibition of S. aureus ugtP deletion strain; actives 0.54% (n = 330,000); growth inhibition, % (test concentration not listed); AID 1259309; S. aureus RN4220 ugtP deletion, OD600 growth, 16 h; in the data active = growth inhibition above about 68%;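 also: plate controls were untreated wells for no effect and antibiotic for full effect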
RN4220 kill = S. aureus RN4220 growth inhibition; OD600, 16 h; actives 0.33% (n = 330,000); inhibition, % (concentration not given with the values); AID 1259311; in the data active = inhibition above about 85%;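 also: plate controls were untreated cells for no effect and reference antibiotic for full effect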
CCHF vOTU inh-1 = CCHFV vOTU protease inhibition; AID 651958; actives 0.55% (n = 370,000); inhibition, % at 11.5 µM; Pep-AMC fluorescence; also: 0% = vehicle wells with enzyme and 100% = no enzyme wells
BJeLR viability = kills HRASV12-expressing BJeLR cells; inhibition, % (test concentration not listed); actives 0.17% (n = 300,000); BJeLR (HRASV12) viability, CellTiter-Glo ATP luminescence, 48 h; AID 1554; in the data active = inhibition above about 50%; inconclusive = no clear call, values can overlap the other calls
PfHsp40 yeast = rescue of PfHsp40-mediated yeast toxicity | growth rescue, % at 12.5 µM | AID 504582 | actives 0.68% (n = 340,000) | S. cerevisiae expressing PfHsp40, growth rescue, ATP luminescence; in the data active = growth rescue above about 28%, passing the limit was not always enough; inconclusive = no clear call, values can overlap the other calls;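 also: yeast W303a lacking pdr1 and pdr3 grown in galactose medium; growth measured after three days at 30 °C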
CCHF vOTU inh-2 = CCHFV vOTU protease inhibition, confirmation; shares compounds with CCHF vOTU inh-1; AID 686976; actives 17% (n = 1,900); Recombinant CCHFV vOTU, Pep-AMC fluorescence; inhibition, % at 11.5 µM
Active calls of the source: *; ? = inconclusive; . = no result given. Rule as the data show it, unless noted: active = inhibition above about 30%; inactive = the rest.

SMILES | ugtP null kill | RN4220 kill | CCHF vOTU inh-1 | BJeLR viability | PfHsp40 yeast | CCHF vOTU inh-2
C[C@@H]1CN(C(=O)OC(C)(C)C)CCN1c1ccc(N2CC[C@H](O)C2)c(C#N)c1 | . | . | 48* | . | . | -16
CCCOc1ccccc1OCC(=O)Nc1cc(Cl)ccc1-n1cncn1 | -2 | 5 | 32* | -7 | -2 | -16
Cc1cc(C)c2c(ccc3ccccc32)n1 | . | . | -6 | . | 0 | .
COC(=O)c1cccc(-c2ccc(C(c3c(C)[nH][nH]c3=O)c3c(C)[nH][nH]c3=O)o2)c1 | -23 | -9 | 57* | 1 | 0 | 3
CCC(=Nc1ccc(N)cc1)C1=C(O)C(C(=O)OC)C(C)(C)CC1=O (stereo not drawn) | 6 | 4 | 105* | -13 | 0 | 5
Cc1c(C=O)c(Cl)n(C)c(=O)c1C#N | 8 | 11 | 68* | 4 | 1 | 110*
COc1ccccc1/C=N/NC(=O)c1ccc(=O)n(C)c1 | . | . | 31* | -14 | -1 | -5
CC1OC2CC(=O)OC2C2=C1C(=O)c1c(O)cccc1C2=O (stereo not drawn) | . | . | 98* | . | . | 91*
COc1cccc(N2CCN(C(=O)c3ccc(CS(=O)Cc4ccccc4Cl)o3)CC2)c1 (stereo not drawn) | 4 | -3 | 3 | 0 | 0 | .
O=C(Nc1ccccc1)O/N=C/c1ccncc1 | . | . | -6 | 10 | -1 | .
CCOC(=O)c1c(NC(=O)COC(=O)Cn2cnc3ccccc32)sc2c1CCC(C)C2 (stereo not drawn) | -12 | 6 | 47* | . | 4 | 9
Nn1cnnc1NN=Cc1ccc(Cl)c([N+](=O)[O-])c1 | 7 | 0 | . | . | . | .
COc1ccc(C(=O)/C=C2\Sc3ccccc3N2C)cc1 | 7 | 7 | 7 | 11 | 1 | .
O=C(Cc1ccccc1)Nc1cccc([N+](=O)[O-])c1 | -1 | 0 | 7 | 0 | 2 | .
COCCCN1C(=O)C(CC(=O)NCCN2CCOCC2)CC(C(=O)N2CCOCC2)=C1C (stereo not drawn) | . | . | 39* | . | . | -18
CCOC(=O)c1ccc(N2C(=O)c3n[nH]c(-c4ccco4)c3C2c2cccc([N+](=O)[O-])c2)cc1 (stereo not drawn) | 47 | -10 | 36* | -1 | 7 | -1
COc1cc(OC)cc(-c2nc3ccccc3c(=O)n2OC(=O)c2ccc(Br)cc2)c1 | -10 | 5 | 10 | 4 | 0 | .
CC(=S)/C=C1\Sc2ccccc2N1C | -1 | 0 | -2 | 4 | 1 | .
O=C(O)c1ccc(N/N=C/c2ccc(-c3ccccc3)cc2)cc1 | . | . | 9 | 5 | 0 | .
CC(=NNc1nc(-c2ccccc2)cc(-c2ccc(F)cc2)n1)c1cccc(N)c1 | -15 | 0 | . | . | . | .
COc1ccccc1NC1=C(N2CCCCC2)C(=O)c2ccccc2C1=O | 6 | 2 | . | 23 | 12 | .
CC1=NN(c2ccc(Cl)cc2)C(=O)C1 | 9 | 3 | 41* | 2 | 0 | -11
O=C(COC(=O)c1ccc([N+](=O)[O-])s1)NCc1ccccc1 | 7 | 10 | -13 | -15 | -1 | .
Cc1ccc(/C=N/Nc2nncn2N)cc1 | . | . | 87* | -1 | -1 | -17
C(=N\Nc1nc(-c2ccccc2)cs1)/c1ccco1 | . | . | 31* | -1 | -1 | -11
SMILES | ugtP null kill | RN4220 kill | CCHF vOTU inh-1 | BJeLR viability | PfHsp40 yeast | CCHF vOTU inh-2
CC(=O)c1ccc(NC(=O)C2=CC(c3ccco3)=NS(=O)(=O)N2C)cc1 | 2 | 2 | 33* | 2 | 0 | -1
C=C(CC1(C(NP(=O)(c2ccccc2)c2ccccc2)C2CC2CCCC)CC1)c1ccccc1 (stereo not drawn) | 4 | 3 | . | . | . | .
CC1=NN(c2ccccc2)C(=O)/C1=C/c1ccc(Cl)cc1 | 11 | 5 | 89* | 5 | -2 | -27
S=C(NC1CC1)N1CCN(c2ccc(Cl)cc2)CC1 | -1 | 2 | 1 | -2 | 4 | .
CCc1ccc[n+](-c2[nH]c(=O)sc2C=NNC([S-])=Nc2ccccc2)c1 | 6 | 3 | . | . | . | .
Nc1nonc1-n1nnc(C(=O)NN=Cc2ccc(OCc3ccccc3F)cc2)c1CNc1ccccc1 | -10 | 6 | . | . | . | .
CCCCCCC(C(C)O)n1cnc2c(N)ncnc21 (stereo not drawn) | 2 | 7 | . | . | . | .
Cc1cccc(C)c1-n1cccc1/C=C1/C(=N)N2C(=NC1=O)SN=C2S(C)(=O)=O | 25 | 28 | 35* | -7 | 2 | 23
Cc1cc2cc(NC(=O)c3ccco3)ccc2[nH]1 | -4 | -1 | 33* | 4 | 0 | -11
COc1ccc(C2CC(=O)C=C(c3cccc(C(C)C)c3)C2)cc1OC (stereo not drawn) | -1 | -4 | . | . | . | .
CCCCCCC(=O)O | 6 | 3 | -6 | . | -1 | .
CN(C)c1cc(Cl)c2nonc2c1N | -2 | 3 | 71* | 5 | 3 | 3
Cc1[nH]c2ccc(C(=O)NC3CCC(C)CC3)cc2c1C (stereo not drawn) | -12 | -2 | 20 | 3 | 1 | .
Cn1c(COc2ccc3ccccc3c2)nnc1SCC(N)=O | -8 | 7 | -1 | -2 | -1 | .
Cc1[nH]c2c(ccc3cccnc32)c1C | -3 | 5 | -6 | -2 | 1 | .
O=S1(=O)N=C(N(CCO)/N=C/c2ccncc2)c2ccccc21 | . | . | 30* | 0 | 0 | -8
CCC(CO)N=C1CC(C)(C)CC(=O)/C1=C(\O)CCCN1C(=O)c2ccccc2C1=O (stereo not drawn) | 3 | 9 | . | . | . | .
N#CC1=C(S)N(c2ccccc2)C(c2ccc(-c3ccc(Cl)c(Cl)c3)o2)NC1=O (stereo not drawn) | . | . | 47* | 9 | 1 | 30*
C=CCNC(=S)NN=Cc1ccc(C)s1 | -3 | 3 | . | . | . | .
O=C1CC2c3c(cccc3CN1Cc1ccccc1F)CC(O)C2O (stereo not drawn) | 5 | 9 | . | . | . | .
CC(C)=C[C@@H]1C[C@H](C)[C@H]2CC[C@H](C)c3c(O)c(O)c(C)c1c32 | . | . | -5 | . | 1 | .
CC#CC[N+](C)(C)CCCCCCCC | 5 | 4 | 0 | 13 | -1 | .
O=C(c1ccc(COc2ccc(Cl)cc2)o1)N1CCN(Cc2ccc3c(c2)OCO3)CC1 | 4 | 4 | 30* | -12 | 1 | 6
C/C(C=Nn1c(C)n[nH]c1=S)=C/c1ccccc1 | 7 | 6 | . | . | . | .
COC(=O)C1=C(C(=O)OC)SC2(S1)C(C(=O)OC)=C(C(=O)OC)Sc1c2ssc1=O | . | . | 32* | . | 19 | 9
Cc1ccc([C@H]2C(C(=O)O)=CC[C@@H](c3ccc(C)cc3)N2S(=O)(=O)c2ccccc2C)cc1 | -16 | 21 | 35* | . | 17 | -6
COc1cc(COC(=O)Oc2ccc(CNC(C)=O)cc2OC)c([N+](=O)[O-])cc1OC | 7 | 7 | 31* | 7 | -1 | -11
Cc1ccccc1C=NNc1nc2ccccc2c(=O)n1O | 5 | 12 | . | . | . | .

From PubChem
